A selection: hits, their analogues and other compounds. The true share with any hit is near 0.9%.
RXFP1 agonist: agonists of human relaxin receptor RXFP1. Q9HBX9. HEK293T-RXFP1 cAMP TR-FRET, 30 min; response scale: percent of porcine relaxin response, buffer zero. Potency, µM (top dose mostly 57.5 µM), without a hit: at the highest dose activation, actives largely listed as activators. 370,000 compounds, 0.3% hits; active = well fitted activation curve with a large enough effect; inconclusive = small, poorly fitted or top-dose-only effect; note: potency is the fitted concentration of half-maximal effect; % is set by controls: 0 for no effect and ±100 for the full control effect; nearly all actives have a fitted effect of over 60% in size
Target sequence (Q9HBX9 whole entry, looked up): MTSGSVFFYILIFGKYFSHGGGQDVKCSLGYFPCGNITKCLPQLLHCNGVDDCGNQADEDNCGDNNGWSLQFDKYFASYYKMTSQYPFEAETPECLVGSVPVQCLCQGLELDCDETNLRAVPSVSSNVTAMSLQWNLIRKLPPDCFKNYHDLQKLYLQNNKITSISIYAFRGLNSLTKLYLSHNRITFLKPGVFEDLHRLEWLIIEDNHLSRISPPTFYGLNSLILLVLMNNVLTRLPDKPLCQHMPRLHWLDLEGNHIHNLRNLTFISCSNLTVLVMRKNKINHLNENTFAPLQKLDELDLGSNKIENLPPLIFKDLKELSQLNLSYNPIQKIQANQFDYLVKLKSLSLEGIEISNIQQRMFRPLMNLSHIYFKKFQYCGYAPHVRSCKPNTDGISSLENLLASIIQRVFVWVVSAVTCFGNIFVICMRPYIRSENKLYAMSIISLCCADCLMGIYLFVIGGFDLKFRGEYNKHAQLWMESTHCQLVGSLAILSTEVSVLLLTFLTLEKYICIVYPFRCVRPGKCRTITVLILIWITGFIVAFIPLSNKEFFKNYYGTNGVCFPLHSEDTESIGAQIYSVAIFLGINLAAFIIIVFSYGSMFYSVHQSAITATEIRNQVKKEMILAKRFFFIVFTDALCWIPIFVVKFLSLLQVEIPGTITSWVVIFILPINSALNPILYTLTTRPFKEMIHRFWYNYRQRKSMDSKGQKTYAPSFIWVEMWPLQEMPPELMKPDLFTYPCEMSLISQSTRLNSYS
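HEK293 cells stably expressing RXFP1, treated 30 min at 37C with compounds plus PDE4 inhibitor Ro 20174; cAMP measured by HTRF TR-FRET. Normalized to buffer and 29 nM porcine relaxin; EC50 by Hill fit.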
gsp antag: antagonists of gsp mutant (McCune-Albright syndrome); Potency, µM (top dose mostly 76.9 µM), inactives show top-dose activity change, negative = inhibition, usual class: inhibitors; 340,000 compounds, 0.4% hits; gsp-mutant cells, cAMP HTRF, 30 min; calls by dose curve; cell line not stated here;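 note: intracellular cAMP measured with PDE inhibitor Ro 20-1724 present during compound exposure; potency is the fitted concentration of half-maximal effect; % is set by controls: 0 for no effect and ±100 for the full control effect; nearly all actives have a fitted effect of over 65% in size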
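Cells in G418 medium, seeded 16-24 h, 37C; buffer exchange to DPBS + 1 mM CaCl2, 0.5 mM MgCl2, 0.05% BSA; cpds in DMSO + […] (300 uM stock), 30 min 37C; HTRF cAMP detection.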
gsp agonist: activates gsp, the McCune-Albright syndrome mutation. gsp mutant cells, cAMP HTRF, 30 min. Potency, µM (top dose mostly 76.9 µM), for the others: at the highest dose activation (cAMP increase), actives largely listed as activators. 340,000 compounds, 0.13% hits; active = well fitted activation curve with a large enough effect; inconclusive = small, poorly fitted or top-dose-only effect, or another doubt; inactive = no such curve, though single readings can be large or run the other way; cell line not stated here;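 note: phosphodiesterase inhibitor Ro 20-1724 added with compounds to block cAMP breakdown; potency is the fitted concentration of half-maximal effect; nearly all actives have a fitted effect of over 60% in size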
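Cells in DMEM/10% FBS with G418 were pretreated with compounds in DMSO plus […] (300 uM stock) for 30 min at 37C. cAMP was measured by HTRF (cAMP-d2 plus anti-cAMP antibody-K) after 30 min at room temperature.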
RXFP1 antag: blocks the human relaxin receptor RXFP1; 350,000 compounds, 0.59% hits; AID 1259400; activity change, negative = inhibition, % at 57.5 µM; Q9HBX9; HEK293-RXFP1, relaxin-stimulated cAMP HTRF, 30 min; hits give low values;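 active = activity change of -60% or lower, but not beyond a set lower limit; inconclusive = change between -60% and -40%, or beyond the set limit; inactive = change above -40%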; note: % is set by controls: 0 for no effect and ±100 for the full control effect
Starred values were filed as active, the others as inactive; ? = inconclusive; nt = not tested or not shown; ! = not active in a repeat; [ ] = another dose, or the depositor's remark.

SMILES	RXFP1 agonist	gsp antag	gsp agonist	RXFP1 antag
COc1ccc(NC(=O)N(Cc2cc3cc(C)ccc3[nH]c2=O)CC2CCCO2)cc1 (stereo unspecified)	6.9%	-6.8%	-102.4%	7.7
COC(=O)c1c(NC(=O)C(C)(C)C)sc2c1CCN(Cc1ccccc1)C2	3.1%	-4.3%	-1.3%	-68.4*
COc1ccc(OCC(=O)NNc2c3ccccc3nc3ccccc23)cc1	-1.3%	31.6µM*	-9.6%	-37.5
Cc1ccc(-c2nn(-c3ccccc3)cc2/C=N/O)cc1	5.7%	10.7%	-3.8%	-63.7*
Cc1nnc(-c2cccc(Br)c2)c2cn(-c3ccccc3Cl)nc12	2.7%	-10.4%	28.3%	-63.5*
Cc1cc(C(=O)NNC(=O)/C=C/c2ccccc2Cl)c(C)o1	1.0%	-15.4%	4.7%	-3.4
Clc1ccc(CN2CCc3c([nH]c4ccccc34)C2)cc1Cl	0.5%	-1.4%	-58.8%	-64.3*
COc1ccc(S(=O)(=O)N2CCC(n3c(C(F)(F)F)nc4cccnc43)CC2)cc1OC	-0.7%	nt	nt	-9.6
Clc1ccc(CCNC(c2nnc(-c3ccccc3)o2)c2ccccc2Cl)cc1 (stereo unspecified)	4.1%	nt	nt	-36.6
O=C(NC1CCCCC1)c1ccc(CNc2nc(=S)[nH]c3ccccc23)cc1	0.1%	-14.6%	6.3%[15.4 µM]	-80.8*
Cc1cccc(NS(=O)(=O)c2cc([N+](=O)[O-])ccc2C)n1	3.8%	8.3%	2.0%[15.4 µM]	-62.3*
CCOC(=O)c1sc(=NC(=O)c2cccs2)n(C)c1C	28.2µM*	-1.0%	-10.3%[15.4 µM]	-12.9
Cc1cc2c(OCC(CNC(C)(C)C)OC(=O)c3ccccc3)cccc2[nH]1 (stereo unspecified)	nt	nt	nt	-31.5
COC(=O)CC1Oc2ccc(F)cc2-n2cc(-c3ccc(C)cc3)nc21 (stereo unspecified)	1.8%	nt	nt	nt
COc1ccc(OC)c(NC(=O)CSc2nc(O)cc(=O)n2CC(C)C)c1	nt	-19.1%	-4.4%	-79.8*
O=C1CC(Sc2nnc(-c3ccccc3O)o2)C(=O)N1c1ccccc1 (stereo unspecified)	11.8%	-10.0%	-1.4%	10.6
CCC(Sc1nc2ncccc2[nH]1)C(=O)Nc1cccc(OC)c1 (stereo unspecified)	1.6%	nt	nt	3.0
CCOc1ccc(CNS(=O)(=O)c2ccc3[nH]c4c(c3c2)CCCC4)cc1OC	0.8%	nt	nt	-15.5
COc1ccc(OC)c(NC(=O)c2cc3oc4ccccc4c3cc2O)c1	29.0%	?	31.6µM*	-10.0
Cn1sc(NC(=O)c2ccccc2Cl)nc1=O	-2.7%	?	-33.4%	-5.0
O=[N+]([O-])c1ccc2nc(-c3ccc(Cl)cc3)[nH]c2c1	0.2%	35.5µM*	-4.9%	-29.7
CCCN1Cc2cccc(C(=O)Nc3cc(Cl)ccc3C)c2C1=O	-2.6%	nt	nt	-19.9
Cc1ccc(N2CCN(C(=O)c3cnn(-c4ccc(F)cc4F)c3C3CCN(C(=O)OC(C)(C)C)CC3)CC2)c(C)c1	-0.4%	nt	nt	-22.8
C=CC(=O)N1C/C(=C/c2ccc(Cl)cc2)C(=O)/C(=C\c2ccc(Cl)cc2)C1	nt	3.7%	28.8%	-67.2*
CCc1cccc(NC(=O)c2cc3c(=O)oc4ccc(C)cc4c3s2)c1	29.8%	nt	nt	nt
SMILES	RXFP1 agonist	gsp antag	gsp agonist	RXFP1 antag
COc1ccc(CCOC(=O)c2ccc(N)c([N+](=O)[O-])c2)cc1	-2.3%	-22.2%	4.3%	-66.4*
CCCNC(=O)Cn1nc(-c2ccc(OC)cc2)c2cnc3ccc(F)cc3c21	1.2%	nt	nt	-4.1
CC(C)C[C@H](NC(=O)[C@H](CCc1ccccc1)NC(=O)CN1CCOCC1)C(=O)N[C@@H](Cc1ccccc1)C(=O)N[C@@H](CC(C)C)C(=O)[C@@]1(C)CO1	nt	nt	nt	13.2
COCCCNC(=O)c1cc2c(=O)n3cccc(C)c3nc2n(C(C)C)c1=N	14.7%	0.7%	22.4µM*	4.5
CCOC(=O)c1[nH]cnc1C(=O)Nc1ccccc1	14.2%	nt	3.0%[15.4 µM]	-4.7
C=C1CC(Cn2cc(Br)c(=O)[nH]c2=O)(c2ccc(-c3ccccc3)cc2)OC1=O (stereo unspecified)	nt	6.8%	13.4%	-89.7*
Cc1ccc(-c2nc3cc(N)ccc3o2)c(C)c1	17.4%	16.4%	31.6µM*	2.1
O=C(Nc1cc(F)ccc1F)N1CCN(c2ccnc3cc(Cl)ccc23)CC1	6.6%	?	-43.6%	nt
NC(=S)n1[nH]c(-c2ccc([N+](=O)[O-])cc2)c(N=Nc2cccc([N+](=O)[O-])c2)c1=O	-1.5%	14.1µM*	-39.3%	-30.1
CCOC(=O)c1c(C)[nH]c(C(=O)COC(=O)/C=C/c2ccc3c(c2)OCO3)c1C	0.4%	6.6%	1.2%[15.4 µM]	6.5
O=C(COc1ccccc1)NNc1c2ccccc2nc2ccccc12	-0.3%	39.8µM*	-50.6%	-24.5
Cc1cc(C)c2sc(N(CCCN(C)C)C(=O)c3ccc(S(=O)(=O)N(C)C4CCCCC4)cc3)nc2c1	0.2%	11.1%	-2.1%[15.4 µM]	-84.4*
COc1ccc(NC(=O)CSc2nc(O)cc(=O)n2-c2ccc(OC)cc2)cc1	2.5%	?	?	-78.1*
CCOC(=O)c1c(Nc2ccc(C)cc2)nnc(-c2ccccc2)c1-c1ccccc1	0.9%	nt	nt	nt
COc1ccc(C2=NOC(Cn3nc(C(=O)NCc4ccco4)cc3-c3ccccc3)C2)cc1 (stereo unspecified)	0.5%	31.6µM*	-27.1%	nt
CC(=O)Nc1cccc(NC(=O)CSc2nc3c(c(=O)n(C)c(=O)n3C)n2C)c1	28.2µM*	17.1%	51.2%[15.4 µM]	25.5
CCOCCCNCc1ccc(OC)cc1	-0.4%	7.3%	-5.0%	-2.8
N#Cc1ccc2c(c1)C[C@]1(c3ccsc3)OC3=C(C(=O)OC4(CCCCC4)C3)C2O1	0.2%[11.5 µM]	nt	nt	nt
COc1ccc(-n2c(SCC(=O)Nc3ccccc3)nc(O)cc2=O)cc1	-2.4%	-11.5%	25.5%	-39.0
O=C(Cn1c(=O)n(Cc2ccccc2)c(=O)c2sc3ccccc3c21)Nc1ccc(F)cc1	25.8%	nt	nt	nt
CN(C)c1cc(Nc2ccc(O)cc2)c([N+](=O)[O-])c2nonc12	4.8%	-2.9%	24.0%	14.7
COc1ccc(CC(=O)Nc2ccc(S(=O)(=O)Nc3onc(C)c3C)cc2)cc1OC	-0.3%	2.1%	-6.6%	-113.1*
CCCc1ccc2oc(C(=O)NCCc3nc(C(=O)OCC)cs3)c(C)c2c1	0.2%	?	18.1%[15.4 µM]	-78.6*
Cc1ccc(NC(=O)C2CCN(S(=O)(=O)c3cccc4nonc34)CC2)c(Cl)c1	0.7%	nt	nt	nt
Cc1ccc(S(=O)(=O)N(C)CC(=O)Nc2cc(C)ccn2)cc1	-0.7%	2.0%	0.7%[15.4 µM]	-82.8*
COc1cc(NC(=O)c2ccc(C(=O)Nc3cc(OC)c(Cl)cc3OC)cc2)c(OC)cc1Cl	3.7%	nt	nt	1.8
C=CC(=O)N1C/C(=C/c2ccccc2)C(=O)/C(=C\c2ccccc2)C1	nt	-17.3%	-0.1%	-115.6*
Cc1ccc(Nc2c(F)cccc2Cl)c(CC(=O)O)c1	nt	nt	nt	-28.8
COc1ccc(N(C(=O)c2snc(C(N)=O)c2N)C(C(=O)NCC2CCCO2)c2ccc(C)o2)cc1OC (stereo unspecified)	-1.8%	-14.0%	-6.6%	-10.0
O=C(/C=C/c1ccc(O)c(O)c1)c1ccccc1O	5.0%	-8.0%	-2.7%[15.4 µM]	-13.8

Compound activity from PubChem.
